Structures are written as SMILES. Hit rate of the full screen: of about 39,000 compounds, about 1,500 (3.8%) were called active. The sample as a whole holds a higher share of actives than the screen did.

The assay deals with HSkMC (human skeletal muscle cells). Description: cytotoxicity call (relative viability < 0.9). The conditions noted are these: 10 µM.
With `CC(N)O.Cc1cc(CC(C)CC(C)(C)C)n(O)c(=O)c1` (stereo not drawn), the cytotoxicity call was “inactive”.

In the case of `COc1ccc(S(=O)(=O)Nc2ccc3c(c2)CC(=O)N([C@@H](C)CO)C[C@H](C)[C@H](CN(C)Cc2ccc(Oc4ccccc4)cc2)O3)cc1`, the cytotoxicity call was “active”.

Consider `CC12CCC3c4ccc(O)cc4CCC3C1CCC2O` (stereo not drawn), for which the cytotoxicity call was “inactive”.

`COc1ccc2c3c(n(c2c1)C)[C@H](CO)N(CC1CCOCC1)C[C@]13CCN(CC1)C(=O)c1cnccn1`: the cytotoxicity call was “inactive”.

Turning to `C[C@H]1CCCCO[C@H](CN(C)Cc2ccc(C(F)(F)F)cc2)[C@@H](C)CN([C@@H](C)CO)C(=O)c2cc(NS(=O)(=O)c3ccc(F)cc3)ccc2O1`, the cytotoxicity call is “inactive”.

As to `C[C@H](CO)N1C[C@H](C)[C@H](CN(C)Cc2ccc(C(=O)Nc3ccccc3N)cc2)Oc2ccc(NC(=O)Nc3ccc(C(F)(F)F)cc3)cc2C1=O`, the cytotoxicity call was “active”.

Turning to `C[C@@H]1CN([C@H](C)CO)C(=O)c2cccc(NS(=O)(=O)c3ccc(F)cc3)c2O[C@@H]1CN(C)S(=O)(=O)c1ccc(F)cc1`, the cytotoxicity call is “inactive”.

Turning to `C[C@@H]1CN([C@@H](C)CO)C(=O)c2cccc(NS(=O)(=O)c3ccc(F)cc3)c2O[C@H]1CN(C)S(=O)(=O)c1ccc(F)cc1`, the cytotoxicity call is “inactive”.

`C[C@@H]1CN([C@@H](C)CO)C(=O)c2cc(NC(=O)Nc3cccc4ccccc34)ccc2O[C@@H](C)CCCCO[C@@H]1CN(C)CC1CCCCC1`: the cytotoxicity call was “active”.

On to `CCc1ccc(/C=C2\SC(=O)N(CCCCCCNC(=O)c3ccc(Nc4ccc([N+](=O)[O-])c5nonc45)cc3)C2=O)cc1`, for which the cytotoxicity call is “inactive”.

`C[C@@H]1CCCCO[C@H](CN(C)Cc2ccc(Cl)c(Cl)c2)[C@@H](C)CN([C@@H](C)CO)C(=O)c2cc(NS(=O)(=O)c3ccc(F)cc3)ccc2O1`: the cytotoxicity call is “active”.

As to `COc1ccccc1NC(=O)N(C)C[C@@H]1OCc2ccccc2-c2c(n(C)c3ccccc23)C(=O)N([C@@H](C)CO)C[C@H]1C`, the cytotoxicity call is “inactive”.

As for `Cc1ccc(S(=O)(=O)Nc2ccc3c(c2)C(=O)N([C@@H](C)CO)C[C@H](C)[C@@H](CN(C)C(=O)Nc2ccc(F)cc2)OCCCC[C@@H](C)O3)cc1`, the cytotoxicity call is “inactive”.

Consider `C[C@@H]1CN([C@H](C)CO)C(=O)Cc2cc(NC(=O)Nc3ccc(C(F)(F)F)cc3)ccc2O[C@@H]1CN(C)S(C)(=O)=O`, for which the cytotoxicity call is “inactive”.

In the case of `O=C(C[C@H]1CC[C@@H](NC(=O)c2cccnc2)[C@@H](CO)O1)NCCN1CCCCC1`, the cytotoxicity call is “inactive”.

For the molecule `C[C@H](CO)N1C[C@H](C)[C@@H](CN(C)Cc2ccc(C(=O)O)cc2)Oc2ccc(NC(=O)Nc3ccc(C(F)(F)F)cc3)cc2C1=O`, the cytotoxicity call is “inactive”.

On to `C[C@H](CO)N1C[C@H](C)[C@H](CN(C)S(=O)(=O)c2cn(C)cn2)Oc2cc(C#Cc3cccc(F)c3)ccc2S1(=O)=O`, for which the cytotoxicity call is “inactive”.

For `COc1ccc(CN(C)C[C@@H]2Oc3ccc(NC(=O)Nc4cccc5ccccc45)cc3CC(=O)N([C@H](C)CO)C[C@@H]2C)cc1`, the cytotoxicity call was “inactive”.
